One may read the AC50 as the midpoint of the concentration-response curve, whichever way the signal moves.

Molecules are shown by their SMILES. The source made the active and inactive calls. Rule for the calls: active = hit-call score of the fitted dose curve at least 0.9, where 1 is the maximum; inactive = score below 0.9.

Assay [1] is described as follows: CEETOX_H295R_PROG: CeeTox H295R High-throughput Steroidogenesis Assay for Progesterone (PROG) (AID 2283442).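 For AC50: human H295R adrenal cells primed with 10 µM forskolin before dosing.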 The settings on record: actives raise or lower the signal. The procedure, abridged:
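H295R adrenal cells prestimulated 48 h with 10 uM forskolin, then exposed 48 h to test chemical in 0.1% DMSO. Progesterone in medium quantified by HPLC-MS/MS after MTBE extraction; viability checked by MTT in same wells.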

Read-out in assay [2]: Tumor necrosis factor receptor superfamily member 6 (Homo sapiens) (UniProt P25445)
The experiment in a line: LTEA_HepaRG_FAS: Life Technologies and Expression Analysis (LTEA) Assay for Fas cell surface death receptor (FAS) using HepaRG (AID 2283447). The settings on record: mRNA level, 48 h; actives raise or lower the signal. Summed up:
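FAS transcript level was measured by TaqMan qRT-PCR against three housekeeping genes after 48 h chemical exposure. Cells were HepaRG, 0.5% DMSO vehicle, with a top concentration of 100 uM and half-log dilutions over eight points, in duplicate.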

Read-out in assay [3]: Fatty acid synthase (Homo sapiens) (UniProt P49327)
The experiment in a line: LTEA_HepaRG_FASN: Life Technologies and Expression Analysis (LTEA) Assay for Fatty Acid Synthase (FASN) using HepaRG (AID 2283448). The settings on record: mRNA level, 48 h; actives raise or lower the signal. The procedure, abridged:
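FASN transcript measured by TaqMan qRT-PCR, normalised to three housekeeping genes, after 48 h chemical exposure of HepaRG cells. Eight-point half-log series from 100 uM in 0.5% DMSO, duplicates; gain or loss fitted against vehicle.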

Read-out in assay [4]: Cyclin D2 (CCND2), CCND2 (gene 894)
The experiment in a line: LTEA_HepaRG_CCND2: Life Technologies and Expression Analysis (LTEA) Assay for Cyclin D2 (CCND2) using HepaRG (AID 2283449). The settings on record: mRNA level, 48 h; actives raise or lower the signal. The procedure, abridged: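 CCND2 transcript levels, quantified by qRT-PCR and normalised to three housekeeping genes, were fitted bidirectionally against 0.5% DMSO. HepaRG cultures were dosed 48 h in duplicate with an 8-point half-log series up to 100 uM.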

Read-out in assay [5]: Cyclin Dependent Kinase Inhibitor 1A (CDKN1A), CDKN1A (gene 1026)
The experiment in a line: LTEA_HepaRG_CDKN1A: Life Technologies and Expression Analysis (LTEA) Assay for Cyclin Dependent Kinase Inhibitor 1A (CDKN1A) using HepaRG (AID 2283450). The settings on record: mRNA level, 48 h; actives raise or lower the signal. Summed up:
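Differentiated HepaRG cells in serum-free induction medium, exposed 48 h in duplicate to eight half-log concentrations up to 100 uM in 0.5% DMSO. mRNA measured by TaqMan qRT-PCR, normalized to ACTB, GAPDH, POLR2A; bidirectional fit versus DMSO.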

Read-out in assay [6]: Cyclin D1 (CCND1), CCND1 (gene 595)
The experiment in a line: LTEA_HepaRG_CCND1: Life Technologies and Expression Analysis (LTEA) Assay for Cyclin D1 (CCND1) using HepaRG (AID 2283451). The settings on record: mRNA level, 48 h; actives raise or lower the signal. Summed up:
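Differentiated HepaRG cells exposed 48 h in serum-free induction medium to eight half-log concentrations from 100 uM top, 0.5% DMSO, duplicates. CCND1 mRNA measured by Fluidigm TaqMan qRT-PCR, normalised to ACTB, GAPDH, POLR2A; bidirectional fit.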

Read-out in assay [7]: catalase (CAT), CAT (gene 847)
The experiment in a line: LTEA_HepaRG_CAT: Life Technologies and Expression Analysis (LTEA) Assay for catalase (CAT) using HepaRG (AID 2283452). The settings on record: mRNA level, 48 h; actives raise or lower the signal. Summed up:
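Expression of CAT was quantified by TaqMan qRT-PCR with ACTB/GAPDH/POLR2A normalization after 48 h chemical exposure of HepaRG. Eight-point half-log series, top 100 uM, in 0.5% DMSO; gain or loss fitted against vehicle.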

Read-out in assay [8]: flavin-containing dimethylaniline monooxygenases 3 (FMO3), FMO3 (gene 2328)
The experiment in a line: LTEA_HepaRG_FMO3: Life Technologies and Expression Analysis (LTEA) Assay for flavin-containing dimethylaniline monooxygenases 3 (FMO3) using HepaRG (AID 2283453). The settings on record: mRNA level, 48 h; actives raise or lower the signal. The procedure, abridged:
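FMO3 transcript quantified by TaqMan qRT-PCR against three housekeeping genes after 48 h chemical exposure of HepaRG cells. Eight-point half-log series, top 100 uM, 0.5% DMSO vehicle; phenobarbital 1mM induction control; up- or down-regulation fitted.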

Read-out in assay [9]: Cytochrome P450 (CYP1A1), CYP1A1 (gene 1543)
The experiment in a line: LTEA_HepaRG_CYP1A1: Life Technologies and Expression Analysis (LTEA) Assay for Cytochrome P450 (CYP1A1) using HepaRG (AID 2283454). The settings on record: mRNA level, 48 h; actives raise or lower the signal. The procedure, abridged:
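Differentiated human HepaRG cells, after 48 h plating, exposed in duplicate for 48 h in serum-free induction medium to 8 half-log concentrations up to 100 uM in 0.5% DMSO. CYP1A1 mRNA by qRT-PCR, normalized to ACTB/GAPDH/POLR2A; bidirectional fit versus DMSO.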

Read-out in assay [10]: CFLAR gene, CFLAR (gene 8837)
The experiment in a line: LTEA_HepaRG_CFLAR: Life Technologies and Expression Analysis (LTEA) Assay for CFLAR gene using HepaRG (AID 2283455). The settings on record: mRNA level, 48 h; actives raise or lower the signal. Summed up:
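Transcript level by qRT-PCR (normalized to ACTB, GAPDH and POLR2A) after 48 h chemical exposure of HepaRG cells, top concentration 100 uM with half-log steps, 0.5% DMSO vehicle, duplicates; fitted bidirectionally against DMSO baseline.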

Read-out in assay [11]: Forkhead box O3 (FOXO3), FOXO3 (gene 2309)
The experiment in a line: LTEA_HepaRG_FOXO3: Life Technologies and Expression Analysis (LTEA) Assay for Forkhead box O3 (FOXO3) using HepaRG (AID 2283459). The settings on record: mRNA level, 48 h; actives raise or lower the signal. Summed up: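 FOXO3 transcript measured by qRT-PCR (normalized to ACTB, GAPDH, POLR2A) after 48 h exposure of HepaRG cells in serum-free induction medium. Duplicates, eight half-log concentrations up to 100 uM, 0.5% DMSO; gain or loss fitted against DMSO.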

Read-out in assay [12]: ABC Transporter (ABCB1), ABCB1 (gene 5243)
The experiment in a line: LTEA_HepaRG_ABCB1: Life Technologies and Expression Analysis (LTEA) Assay for ABC Transporter (ABCB1) using HepaRG (AID 2283460). The settings on record: mRNA level, 48 h; actives raise or lower the signal. Summed up: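 ABCB1 transcript level measured by TaqMan qRT-PCR against three housekeeping genes after 48 h chemical exposure of differentiated HepaRG cells. Top concentration 100 uM, half-log steps, eight points, 0.5% DMSO vehicle; bidirectional fit relative to DMSO.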

Read-out in assay [13]: growth arrest and DNA damage 45 (GADD45B), GADD45B (gene 4616)
The experiment in a line: LTEA_HepaRG_GADD45B: Life Technologies and Expression Analysis (LTEA) Assay for growth arrest and DNA damage 45 (GADD45B) using HepaRG (AID 2283461). The settings on record: mRNA level, 48 h; actives raise or lower the signal. The procedure, abridged:
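Differentiated human HepaRG cells in serum-free induction medium exposed 48 h in duplicate to eight concentrations, top 100 uM, half-log steps, 0.5% DMSO. GADD45B mRNA by TaqMan qRT-PCR, normalized to ACTB, GAPDH, POLR2A; bidirectional fit versus DMSO.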

Read-out in assay [14]: ABC Transporter (ABCB11), ABCB11 (gene 8647)
The experiment in a line: LTEA_HepaRG_ABCB11: Life Technologies and Expression Analysis (LTEA) Assay for ABC Transporter (ABCB11) using HepaRG (AID 2283463). The settings on record: mRNA level, 48 h; actives raise or lower the signal. The procedure, abridged: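 ABCB11 transcript levels quantified by TaqMan qRT-PCR against three housekeeping genes after 48 h chemical exposure of HepaRG cultures. Concentrations up to 100 uM in half-log steps, 0.5% DMSO vehicle; both induction and suppression scored.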

The nature of assay [15]: CEETOX_H295R_ESTRADIOL: CeeTox H295R High-throughput Steroidogenesis Assay for Estradiol (AID 2283440).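 Note: estradiol secreted into medium quantified by LC-MS/MS after dansyl derivatisation.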 The settings on record: actives raise or lower the signal. The procedure, abridged: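 H295R cells pre-stimulated 48 h with 10 uM forskolin, then exposed 48 h to chemical in 0.1% DMSO. Medium estradiol quantified by MTBE extraction, dansyl derivatisation and HPLC-MS/MS; bidirectional fit versus DMSO; MTT viability required >/=70%.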

A short description of assay [16]: CEETOX_H295R_ESTRONE: CeeTox H295R High-throughput Steroidogenesis Assay for Estrone (AID 2283441).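 For AC50: human adrenal H295R cells prestimulated with forskolin for two days.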 The settings on record: actives raise or lower the signal. The procedure, abridged: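 Estrone secreted into medium quantified by LC-MS/MS after dansyl chloride derivatization, following 48 h chemical exposure (0.1% DMSO final) of forskolin-prestimulated (10 uM, 48 h) H295R cells; gain or loss fitted against DMSO; MTT viability in same wells.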

Read-out in assay [17]: growth arrest and DNA damage 45 (GADD45A), GADD45A (gene 1647)
The experiment in a line: LTEA_HepaRG_GADD45A: Life Technologies and Expression Analysis (LTEA) Assay for growth arrest and DNA damage 45 (GADD45A) using HepaRG (AID 2283458). The settings on record: mRNA level, 48 h; actives raise or lower the signal. Summed up: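 GADD45A expression was measured by TaqMan qRT-PCR against three housekeeping genes (ACTB, GAPDH, POLR2A) after 48 h treatment of HepaRG cells. Eight-point half-log series up to 100 uM in 0.5% DMSO, run in duplicate.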

Assay [18] in a line: CEETOX_H295R_TESTO: CeeTox H295R High-throughput Steroidogenesis Assay for Testosterone (TESTO) (AID 2283457).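 For AC50: cells exposed to chemicals for 48 h before medium collection.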 The settings on record: actives raise or lower the signal. The procedure, abridged: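 H295R adrenal cells, passage ≤10, exposed to chemicals for 48 h. Testosterone in medium measured by MTBE extraction and HPLC-MS/MS against a 7-point standard curve. Bidirectional fit versus DMSO; MTT viability checked in the same wells.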

Read-out in assay [19]: ABC Transporter (ABCC3), ABCC3 (gene 8714)
The experiment in a line: LTEA_HepaRG_ABCC3: Life Technologies and Expression Analysis (LTEA) Assay for ABC Transporter (ABCC3) using HepaRG (AID 2283462). The settings on record: mRNA level, 48 h; actives raise or lower the signal. Summed up:
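Differentiated human HepaRG cells exposed 48 h in serum-free induction medium, 0.5% DMSO vehicle, 8-point half-log series to 100 uM in duplicate. ABCC3 mRNA by qRT-PCR, normalised to ACTB, GAPDH, POLR2A; bidirectional fit vs DMSO.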

Chain of Fatty acid synthase (Homo sapiens) (P49327 whole entry, looked up): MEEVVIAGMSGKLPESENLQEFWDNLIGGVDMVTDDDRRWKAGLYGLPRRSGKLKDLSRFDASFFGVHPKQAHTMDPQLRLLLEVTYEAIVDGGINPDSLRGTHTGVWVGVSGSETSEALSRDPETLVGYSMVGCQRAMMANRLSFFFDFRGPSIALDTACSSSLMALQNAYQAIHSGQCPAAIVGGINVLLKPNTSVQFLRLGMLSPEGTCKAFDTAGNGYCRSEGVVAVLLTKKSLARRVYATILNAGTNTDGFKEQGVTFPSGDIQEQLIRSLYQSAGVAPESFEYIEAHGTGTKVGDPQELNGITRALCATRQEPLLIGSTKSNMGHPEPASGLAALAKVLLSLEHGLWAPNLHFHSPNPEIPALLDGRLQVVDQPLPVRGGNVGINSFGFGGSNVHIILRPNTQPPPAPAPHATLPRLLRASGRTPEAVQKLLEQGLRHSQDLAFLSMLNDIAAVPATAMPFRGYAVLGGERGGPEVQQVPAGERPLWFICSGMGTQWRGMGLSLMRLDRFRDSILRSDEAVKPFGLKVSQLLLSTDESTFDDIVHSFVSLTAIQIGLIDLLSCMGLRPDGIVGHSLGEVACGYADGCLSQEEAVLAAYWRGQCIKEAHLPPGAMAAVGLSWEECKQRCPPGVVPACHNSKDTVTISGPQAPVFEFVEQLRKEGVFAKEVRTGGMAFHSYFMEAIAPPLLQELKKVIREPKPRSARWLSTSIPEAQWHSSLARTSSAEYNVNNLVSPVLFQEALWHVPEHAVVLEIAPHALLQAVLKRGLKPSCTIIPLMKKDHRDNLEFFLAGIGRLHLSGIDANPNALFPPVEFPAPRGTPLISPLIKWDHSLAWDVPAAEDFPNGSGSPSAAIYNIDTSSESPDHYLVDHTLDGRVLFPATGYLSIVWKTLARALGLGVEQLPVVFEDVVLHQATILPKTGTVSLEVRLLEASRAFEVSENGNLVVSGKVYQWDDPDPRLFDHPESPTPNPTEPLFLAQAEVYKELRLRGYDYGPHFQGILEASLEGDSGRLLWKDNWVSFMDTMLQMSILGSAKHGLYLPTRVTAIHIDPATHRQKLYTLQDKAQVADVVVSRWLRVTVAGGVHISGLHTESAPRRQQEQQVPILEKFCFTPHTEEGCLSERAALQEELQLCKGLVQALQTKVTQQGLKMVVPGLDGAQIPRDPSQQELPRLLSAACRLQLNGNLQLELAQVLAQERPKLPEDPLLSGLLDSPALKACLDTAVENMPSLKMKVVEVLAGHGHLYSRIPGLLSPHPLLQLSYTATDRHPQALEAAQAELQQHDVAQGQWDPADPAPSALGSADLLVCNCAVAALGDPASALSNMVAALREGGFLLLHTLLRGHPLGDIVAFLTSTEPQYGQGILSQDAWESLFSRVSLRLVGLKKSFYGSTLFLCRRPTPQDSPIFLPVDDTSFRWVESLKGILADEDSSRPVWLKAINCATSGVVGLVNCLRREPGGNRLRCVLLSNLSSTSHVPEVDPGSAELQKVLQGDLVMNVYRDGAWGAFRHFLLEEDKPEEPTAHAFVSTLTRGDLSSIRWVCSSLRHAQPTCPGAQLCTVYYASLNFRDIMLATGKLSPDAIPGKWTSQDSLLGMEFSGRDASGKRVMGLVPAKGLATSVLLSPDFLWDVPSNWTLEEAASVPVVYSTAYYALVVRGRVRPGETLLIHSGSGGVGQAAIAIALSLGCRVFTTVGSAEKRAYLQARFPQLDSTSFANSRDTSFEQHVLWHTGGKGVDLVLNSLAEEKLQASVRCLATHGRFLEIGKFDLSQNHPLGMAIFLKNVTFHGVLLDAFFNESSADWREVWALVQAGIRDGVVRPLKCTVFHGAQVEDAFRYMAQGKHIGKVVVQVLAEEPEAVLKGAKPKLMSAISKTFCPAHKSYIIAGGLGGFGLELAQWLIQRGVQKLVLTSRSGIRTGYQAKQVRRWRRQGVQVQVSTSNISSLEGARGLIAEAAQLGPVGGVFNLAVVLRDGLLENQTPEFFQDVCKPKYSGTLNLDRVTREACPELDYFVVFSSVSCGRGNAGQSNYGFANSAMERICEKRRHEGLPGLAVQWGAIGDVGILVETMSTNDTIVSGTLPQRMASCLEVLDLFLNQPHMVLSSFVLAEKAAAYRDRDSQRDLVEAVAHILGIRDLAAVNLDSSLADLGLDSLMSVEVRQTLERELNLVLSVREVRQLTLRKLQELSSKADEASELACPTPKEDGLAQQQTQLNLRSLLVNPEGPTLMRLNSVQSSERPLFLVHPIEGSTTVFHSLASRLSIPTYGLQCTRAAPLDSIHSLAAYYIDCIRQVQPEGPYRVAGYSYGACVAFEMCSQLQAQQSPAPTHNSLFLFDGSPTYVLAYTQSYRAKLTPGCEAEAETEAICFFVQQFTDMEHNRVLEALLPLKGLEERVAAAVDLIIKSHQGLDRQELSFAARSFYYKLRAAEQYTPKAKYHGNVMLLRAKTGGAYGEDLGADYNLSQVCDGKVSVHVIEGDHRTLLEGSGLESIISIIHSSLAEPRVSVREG

`S=C([S-])NCCNC(=S)[S-].[Mn+2]`: the molecule was called inactive in assay [1], in assay [4] and in [5]. In addition, the half-maximal activity concentration (AC50) was 5.41 µM (active) in assay [2]; 2.55 µM (active) in assay [3]; 485 nM (active) in [6]; 2.97 µM (active) in assay [7]; 5.71 µM (active) in assay [8]; 8.74 µM (active) in assay [9]. Further, the AC50 in [10] was 3.43 µM (active); in assay [11] it was 3.51 µM (active); in assay [12] it was 3.47 µM (active); in assay [13] it was 5.56 µM (active); in assay [14], 1.85 µM (active).
For the molecule `CCN(Cc1c(F)cccc1Cl)c1c([N+](=O)[O-])cc(C(F)(F)F)cc1[N+](=O)[O-]`, the molecule was called inactive in [15], in assay [1], in [2], in assay [4], in assay [5] and in assay [6]. Moreover, the outcome in assay [10], in assay [11], in assay [12] and in assay [14] was inactive. Further, the AC50 in assay [16] was 13.7 µM (active); in [3] it was 50 µM (active); in assay [8], 50 µM (active); in [13], 50 µM (active).
Regarding `CC1(C)C(C=C(Cl)Cl)C1C(=O)OCc1cccc(Oc2ccccc2)c1` (centres undefined), in assay [1], the AC50 was 11.5 µM (active). Besides, the call in assay [2], in assay [3], in assay [4], in assay [5], in assay [6] and in assay [8] was inactive. In addition, the molecule was classed as inactive in assay [10], in [17], in assay [11], in assay [12], in assay [13] and in assay [14].
Take `CC(=O)S[C@@H]1CC2=CC(=O)CC[C@]2(C)[C@H]2CC[C@@]3(C)[C@@H](CC[C@@]34CCC(=O)O4)[C@H]12`: the molecule was called inactive in [15], in assay [16], in assay [1], in assay [2], in [4] and in [5]. The outcome in assay [6], in assay [10], in assay [17], in assay [11], in [12] and in assay [13] was inactive. In addition, the AC50 was 37.3 µM (active) in assay [3], 60.3 µM (active) in assay [8], 828 nM (active) in assay [18] and 67 µM (active) in assay [14].
Consider `c1ccc2[nH]c(-c3cscn3)nc2c1`, for which the result in assay [15], in assay [16], in assay [2], in assay [3], in [4] and in assay [5] was inactive. The call in [6], in assay [8], in assay [10], in assay [18], in assay [17] and in assay [11] was inactive. Besides, the molecule was classed as inactive in assay [12], in assay [13] and in assay [14]. The AC50 in assay [1] was 59 µM (active); in assay [9] it was 18.9 µM (active).
Take `CSC(=O)c1cccc2nnsc12`: the molecule was called inactive in assay [1], in assay [2], in assay [3], in [4], in assay [5] and in assay [6]. The outcome in assay [7], in [8], in assay [10], in [18], in assay [11] and in [12] was inactive. Besides, the call in [13], in assay [19] and in assay [14] was inactive.

Source of the values: PubChem BioAssay (EPA / NIEHS).
